Measured values: PubChem BioAssay AID2314 (National Center for Advancing Translational Sciences (NCATS), 2010)
Screen size: about 300,000 compounds; about 37,000 (12%) were called active. The sample as a whole holds a higher share of actives than the screen did. A number with no mark means an inactive call. Cut-off read from the data, not from the text of the source: active = max response mostly above about 13% (no sharp cut-off); inactive = mostly below about 14%.

Assay: Cycloheximide Counterscreen for Small Molecule Inhibitors of Shiga Toxin; note: read at 38.3 µM for the half of the compounds with a filed dose; 0% is about no effect
Settings: cell reporter, cycloheximide protein synthesis inhibition counterscreen; active compounds read high

Row | SMILES | max response
1 | O=C(NCc1ccco1)/C(=C\c1cccc([N+](=O)[O-])c1)NC(=O)c1ccco1 | -3.43%
2 | O=C(Nc1ccccc1C(=O)NCC1CCCO1)c1ccccc1F (centres undefined) | 14.1%
3 | COc1ccc2c(c1)cc1n2CCN=C1NN | 64.4% (active)
4 | Cc1ccccc1NC(=O)CSc1nc2ccc(Nc3nc(N4CCOCC4)nc(N4CCOCC4)n3)cc2s1 | -3.62%
5 | CC(C)c1nc(-c2ccccn2)no1 | 22.8% (active)
6 | COC(=O)c1ccc(S(=O)(=O)NCc2ccccc2)n1C | -1.21%
7 | CCOC(=O)c1cnc(SCC(=O)Nc2cccc(OC)c2)nc1N | -6%
8 | CCCc1nc(-c2cc3cc(C)ccc3[nH]c2=O)no1 | 2.4%
9 | COc1ccc(N2CCC(N3CCN(C)C(CCO)C3)CC2)cc1 (centres undefined) | -1.24%
10 | O=C(CN1CCOCC1)Nc1ccc(NC(=O)CN2CCOCC2)c(Cl)c1 | -4.13%
11 | Cn1cccc1/C=N/NC(=O)c1ccc(OC(F)(F)C(F)F)cc1 | 38.1% (active)
12 | Cc1ccc(NC(=O)c2cc(-c3ccccc3O)n[nH]2)cc1C | 12%
13 | CSc1ccc(NC(=O)/C=C/C(=O)O)cc1 | 6.1%
14 | CCOC(=O)C(C(=O)OCC)C(C#N)c1ccccc1 (centres undefined) | -1.71%
15 | O=C(Nc1ccc([N+](=O)[O-])cc1)C1(c2ccccc2)CCOCC1 | -3.32%
16 | CCCc1cc(C(=O)Nc2ccc(Cl)cn2)cs1 | 30.5% (active)
17 | CN(C)CCN(Cc1ccccc1)S(=O)(=O)c1csc(C(N)=O)c1 | -8.34%
18 | Cc1ccccc1N1CC(c2nc3ccccc3[nH]2)CC1=O (centres undefined) | -2.15%
19 | CCN(C(=O)CSc1ncn[nH]1)c1cccc2ccccc12 | 4.43%
20 | Cc1cc(-c2ccc(S(=O)(=O)N3CCN(c4cccc(C(F)(F)F)c4)CC3)s2)on1 | 1.18%
21 | CCOC(=O)c1c(NC(=O)CNC2CCCc3ccccc32)sc(C(N)=O)c1C (centres undefined) | 9.96%
22 | CN(c1ccccc1)S(=O)(=O)c1cccc(NC(=O)Cc2c(F)cccc2Cl)c1 | 10.4%
23 | CC(c1ccccc1)n1c(NCCCn2ccnc2)nc2c1c(=O)[nH]c(=O)n2C (centres undefined) | -2.03%
24 | O=P(O)(CN1CCCCCC1)C1Cc2ccccc2C1 | -0.763%
25 | Cc1ccc(NC(=O)C(C)c2cccc(C(=O)c3ccccc3)c2)cc1 (centres undefined) | 26.6% (active)
26 | O.O.O.O=S(=O)([O-])OC[C@H]1O[C@@H](O[C@]2(COS(=O)(=O)[O-])O[C@H](OS(=O)(=O)[O-])[C@@H](OS(=O)(=O)[O-])[C@@H]2OS(=O)(=O)[O-])[C@H](OS(=O)(=O)[O-])[C@@H](OS(=O)(=O)[O-])[C@@H]1OS(=O)(=O)[O-].[Al] | -3.55%
27 | CC(=O)OCC(NC(=O)C(Cc1ccccc1)NC(=O)OC(C)(C)C)C1OC(n2ccc(=O)[nH]c2=O)C(OC(C)=O)C1OC(C)=O (centres undefined) | 10.7%
28 | COc1cc(OC)cc(C(=O)NC2CCN(C(=O)N3c4ccccc4Sc4ccccc43)CC2)c1 | 9.65%
29 | Cc1ccc(CNC(=O)C(=O)c2cn(CC(=O)N3CCCC3)c3ccccc23)cc1 | 20.3% (active)
